Results on 16 compounds are retold here after PubChem BioAssay (NCI).

This is part of a sample that, as a whole, favours compounds with a hit. Of some 83,000 tested, about 20% had one in any assay.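 Plates (96-well) were seeded with cells, treated with compound at one concentration, and incubated for 48 hours before percent growth was determined.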 A number with no mark means an inactive call. The source made the active and inactive calls. Rule for the calls: active = growth percent below 10; inactive = the rest.

Test systems include T-47D breast; BT-549 breast; MDA-MB-435 melanoma; SW-620 colon; MCF7 breast; HCT-116 colon; HCC-2998 colon; KM12 colon.
Common to all, as to assay: NCI-60 one-dose screen, 48 h (100 = growth as untreated, 0 = no growth, -100 = all killed)
Common to all, as to conditions: 10 µM unless noted

As for `CC1=C(C(=O)Nc2ccccc2)C(c2ccc3c(c2)OCO3)NC(=S)N1` (stereo not drawn), the growth in the assay with T-47D breast was 101%; in the assay on BT-549 breast it was 88.1%; with MDA-MB-435 melanoma it was 103%; in the assay on SW-620 colon it was 107%; with MCF7 breast, 99.8%; in the assay on HCT-116 colon, 93.2%. Also, the growth was 109% with HCC-2998 colon and 103% in the assay with KM12 colon.
With `Fc1cccc(-c2ccc3c(c2)C2(CCNCC2)CN3)c1`, the growth is 78.9% with T-47D breast; 93.1% in the assay on BT-549 breast; 108% with MDA-MB-435 melanoma; 106% with SW-620 colon; 92.5% in the assay on MCF7 breast; 94.3% in the assay on HCT-116 colon. Also, the growth with HCC-2998 colon is 99.4%; with KM12 colon, 102%.
In the case of `Cc1ccc(-c2nc3nc(-c4ccccc4)nc(N4CCCN(S(C)(=O)=O)CC4)c3o2)cc1`, the growth with T-47D breast was 92.1%; with BT-549 breast, 94.2%; with MDA-MB-435 melanoma, 34.5%; in the assay on SW-620 colon, 44.1%; in the assay on MCF7 breast, 65.1%; in the assay on HCT-116 colon, 24.4%. The growth with HCC-2998 colon is 96.6%; in the assay with KM12 colon, 86.8%.
With `CCN1CCN(CC(=O)Nc2nc3ccc(NCc4ccc(F)cc4)cc3s2)CC1`, the growth with T-47D breast was 86.8%; with BT-549 breast, 97.9%; with MDA-MB-435 melanoma, 93.4%; in the assay with SW-620 colon it was 92.3%; in the assay on MCF7 breast it was 92.1%; in the assay with HCT-116 colon, 70.9%. The growth in the assay on HCC-2998 colon was 110%; in the assay with KM12 colon, 94.5%.
With `COc1ccc2c(c1)c(-c1nc(-c3c[nH]c4ncccc34)cs1)cn2CCCN1CCOCC1`, the growth with T-47D breast is 31.7%; in the assay with BT-549 breast it was 52.2%; in the assay with MDA-MB-435 melanoma it was 47%; in the assay on SW-620 colon it was 21.2%; in the assay with MCF7 breast, 13.3%; with HCT-116 colon it was 25.3%. Also, the growth with HCC-2998 colon is 65.5%; in the assay with KM12 colon, 17%.
Consider `Cc1ccc(-c2csc(NC(=O)c3ccccc3CN3C(=O)c4ccccc4C3=O)n2)cc1`, for which the growth in the assay on T-47D breast was 97.1%; with BT-549 breast, 91.4%; in the assay with MDA-MB-435 melanoma, 95.3%; with SW-620 colon, 100%; in the assay on MCF7 breast, 94.3%; in the assay with HCT-116 colon, 95.4%. For the same compound, the growth was 98% with HCC-2998 colon and 100% in the assay on KM12 colon.
Take `Cc1cccc2c1C[C@@]1(C2=O)C(c2ccc(C(C)(C)C)cc2)=NOS1=O` (stereo partly drawn): the growth was 70.2% in the assay on T-47D breast; 104% with BT-549 breast; 109% in the assay on MDA-MB-435 melanoma; 100% with SW-620 colon; 66.2% with MCF7 breast; 91.6% in the assay with HCT-116 colon. Besides, the values for the growth with HCC-2998 colon and with KM12 colon were 109% and 91.9%, respectively.
In the case of `CNC1=C([N+](=O)[O-])C(c2ccc(OC)cc2)C(C#N)=C(c2cccs2)O1` (stereo not drawn), the growth with T-47D breast was 91.7%; in the assay with BT-549 breast it was 117%; in the assay with MDA-MB-435 melanoma, 108%; in the assay with SW-620 colon it was 106%; in the assay with MCF7 breast, 96%; in the assay on HCT-116 colon it was 109%. In addition, the values for the growth in the assay on HCC-2998 colon and with KM12 colon were 109% and 103%, respectively.
On to `C#CCNC(=O)[C@]1(C)CCC[C@@]2(C)[C@H]1CC=C1C=C(C(C)C)CC[C@@H]12`, for which the growth is 85.2% with T-47D breast; 100% in the assay with BT-549 breast; 104% in the assay with MDA-MB-435 melanoma; 109% with SW-620 colon; 85.6% in the assay on MCF7 breast; 107% in the assay on HCT-116 colon. Besides, the growth in the assay with HCC-2998 colon and in the assay with KM12 colon was 100% throughout.
With `Clc1ccc(-c2cc(-c3ccccc3)nc(NCCNc3ccnc4cc(Cl)ccc34)n2)cc1`, the growth in the assay on T-47D breast is 11.8%; in the assay with BT-549 breast, 88.3%; in the assay on MDA-MB-435 melanoma it was -56.9% (active); in the assay on SW-620 colon, -63% (active); with MCF7 breast, -76.8% (active); in the assay on HCT-116 colon, -79.4% (active). In addition, the values for the growth with HCC-2998 colon and in the assay on KM12 colon were -88.9% (active) and -5.53% (active), respectively.
As to `CN1C(=O)/C(=C/c2ccc(C(=O)Nc3ncc(Cc4cccc(Cl)c4)s3)cc2)SC1=S`, the growth in the assay on T-47D breast is 42.7%; in the assay on BT-549 breast, 57%; with MDA-MB-435 melanoma it was 5.05% (active); with SW-620 colon it was 37.4%; in the assay on MCF7 breast, 46%; with HCT-116 colon, 47.5%. The results for the growth in the assay with HCC-2998 colon and in the assay on KM12 colon were 59.2% and 33.5%, respectively.
Consider `Cc1ccc(C)c2c(C)c(C(=O)Nc3cccc(-n4cccn4)c3)oc12`, for which the growth was 7.95% [50 µM] (active) in the assay with T-47D breast; 61.5% [50 µM] in the assay with BT-549 breast; 69.9% [50 µM] in the assay on MDA-MB-435 melanoma; 70.2% [50 µM] with SW-620 colon; 13.2% [50 µM] in the assay on MCF7 breast; 50.7% [50 µM] in the assay with HCT-116 colon. Moreover, the results for the growth in the assay with HCC-2998 colon and in the assay on KM12 colon were 81.2% [50 µM] and 56.3% [50 µM], respectively.
Take `COc1cc(/C=C2\CN(S(=O)(=O)c3ccccc3)C/C(=C\c3cc(CN4CCCCC4)c(O)c(OC)c3)C2=O)cc(CN2CCCCC2)c1O`: the growth in the assay on T-47D breast is 89.2%; in the assay on BT-549 breast, -39.9% (active); in the assay on MDA-MB-435 melanoma, -88.6% (active); in the assay on SW-620 colon, -74.5% (active); with MCF7 breast it was -51.9% (active); in the assay with HCT-116 colon, -67.4% (active). The growth is -68% (active) in the assay with HCC-2998 colon and -87.1% (active) with KM12 colon.
For the compound `CCCCCN(CCCCC)CC(O)c1cc(C)c2ccc3cc(C(C)C)ccc3c2c1` (stereo not drawn), the growth in the assay on T-47D breast is 53.3%; in the assay on BT-549 breast it was 90.5%; in the assay on MDA-MB-435 melanoma it was 0.846% (active); in the assay on SW-620 colon it was -75.3% (active); in the assay on MCF7 breast it was -86.2% (active); in the assay with HCT-116 colon, -84.8% (active). For the same compound, the growth in the assay with HCC-2998 colon is -50.8% (active); with KM12 colon, -64.7% (active).
Take `COc1ccc(/C=C/c2ccc3ccccc3n2)c(OC)c1`: the growth with T-47D breast is 72.8%; with BT-549 breast, 67.8%; in the assay on MDA-MB-435 melanoma, -5.31% (active); in the assay with SW-620 colon it was 38.1%; in the assay on MCF7 breast it was 57%; with HCT-116 colon it was 62.3%. Moreover, the growth in the assay with HCC-2998 colon was 72.4%; with KM12 colon, 52.5%.
For the compound `O=S(=O)(Nc1cc(Sc2cccc3cccnc23)c(O)c2ccccc12)c1ccccc1`, the growth in the assay with T-47D breast was -26% (active); with BT-549 breast, 31.4%; in the assay with MDA-MB-435 melanoma, 11.3%; in the assay on SW-620 colon it was -67.8% (active); with MCF7 breast it was -54.6% (active); in the assay on HCT-116 colon it was -15.2% (active). The growth with HCC-2998 colon was 36.9%; with KM12 colon, 13.6%.
